Consider 14 molecules from PubChem BioAssay.

SMILES strings stand for the structures. Activity calls are given as the source filed them.

Experiment [1] has as its system PRMT1 (protein arginine N-methyltransferase 1). Nature of the experiment: PRMT1 binders on small-molecule microarrays, primary screen, biochemical, small-molecule microarray, 635 nm fluorescence (AID 1088).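 Also: binding of Prmt1 protein to compounds spotted on small-molecule microarray slides.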 As to conditions: small-molecule microarray binding, higher = more signal.
A short description of experiment [2]: yeast growth modulation, basal conditions, primary screen, YJM789 clinical isolate, OD600, 24 h (AID 1089).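 Also: growth of clinical yeast isolate S. cerevisiae YJM 789 seeded 1000 cells per well; test concentration not given here.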 As to conditions: S. cerevisiae YJM789 growth, higher = more signal, called active from +8 up or from −8 down.
Experiment [3] can be described thus: fission yeast growth modulation, primary screen, strain 972, OD600, 24 h, no modulator (AID 1090).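 Also: basal condition with compound alone and no growth modifier present; test concentration not given here.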 As to conditions: S. pombe 972 growth, higher = more signal, called active from +8 up or from −8 down.
Experiment [4] in a line: S. cerevisiae growth modulation with rapamycin, primary screen, strain BY4716, OD600, 96 h (AID 1091). Also: test concentration not given here. As to conditions: higher = more signal, called active from +8 up or from −8 down.
The target of experiment [5] is Torsin-1A-interacting protein 2 (Homo sapiens) (UniProt Q8NFQ8). Nature of the experiment: LULL1 binders on small-molecule microarray, primary screen, cell lysate, human LULL1 lysate, 635/667 nm fluorescence (AID 1092).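 Also: probe is lysate of COS7 cells overexpressing human LULL1; score merges per-feature 667 nm fluorescence with signal-to-noise.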 As to conditions: hLULL1 lysate binding, 635 nm fluorescence, higher = more signal.
Torsin-1A-interacting protein 2 (Homo sapiens), sequence (Q8NFQ8 whole entry, looked up): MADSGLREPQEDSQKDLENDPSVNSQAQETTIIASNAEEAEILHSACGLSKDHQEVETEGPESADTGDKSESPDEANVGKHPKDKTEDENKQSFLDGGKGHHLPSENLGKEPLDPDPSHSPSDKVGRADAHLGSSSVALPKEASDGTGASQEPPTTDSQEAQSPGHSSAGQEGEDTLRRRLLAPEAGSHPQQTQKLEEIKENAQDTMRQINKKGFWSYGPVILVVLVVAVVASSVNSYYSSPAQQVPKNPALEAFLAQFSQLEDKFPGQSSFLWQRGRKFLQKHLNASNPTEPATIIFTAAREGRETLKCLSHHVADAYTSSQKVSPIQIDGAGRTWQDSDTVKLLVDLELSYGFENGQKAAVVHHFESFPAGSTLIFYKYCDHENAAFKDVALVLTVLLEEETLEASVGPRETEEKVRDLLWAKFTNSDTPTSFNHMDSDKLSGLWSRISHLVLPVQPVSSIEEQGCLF
Experiment [6] in a line: E. coli growth modulation, two-sided OD650, primary screen, E. coli filamentation project, strain DRC41, 24 h (AID 1093).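 Also: MC1000 strain lacking acrAB efflux and sulA so SOS filamentation is blocked; test concentration not given here.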 As to conditions: OD650, 24 h, higher = more signal, called active from +8 up or from −8 down.
Experiment [7] can be described thus: small-molecule microarray binders of probe aLefty2, primary screen, biochemical, biotinylated probe, 635/667 nm fluorescence (AID 1094).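 Also: score merges spot fluorescence near 667 nm with spot signal-to-noise ratio.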 As to conditions: higher = more signal.
The subject of experiment [8] is Noggin (protein binding on small-molecule microarray). Nature of the experiment: Noggin binders on small-molecule microarray, primary screen, biochemical, 635/667 nm fluorescence (AID 1095).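 Also: score merges 667 nm feature fluorescence with signal to noise over triplicate slides.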 As to conditions: 635 nm fluorescence, higher = more signal.
For experiment [9], the target named is Neurogenic locus notch homolog protein 3 (Homo sapiens) (UniProt Q9UM47). Nature of the experiment: NOTCH3 binders on small-molecule microarray, primary screen, biochemical, 635/667 nm fluorescence (AID 1096). As to conditions: NOTCH3 binding, 635 nm fluorescence, higher = more signal.
Neurogenic locus notch homolog protein 3 (Homo sapiens), sequence (Q9UM47 whole entry, looked up): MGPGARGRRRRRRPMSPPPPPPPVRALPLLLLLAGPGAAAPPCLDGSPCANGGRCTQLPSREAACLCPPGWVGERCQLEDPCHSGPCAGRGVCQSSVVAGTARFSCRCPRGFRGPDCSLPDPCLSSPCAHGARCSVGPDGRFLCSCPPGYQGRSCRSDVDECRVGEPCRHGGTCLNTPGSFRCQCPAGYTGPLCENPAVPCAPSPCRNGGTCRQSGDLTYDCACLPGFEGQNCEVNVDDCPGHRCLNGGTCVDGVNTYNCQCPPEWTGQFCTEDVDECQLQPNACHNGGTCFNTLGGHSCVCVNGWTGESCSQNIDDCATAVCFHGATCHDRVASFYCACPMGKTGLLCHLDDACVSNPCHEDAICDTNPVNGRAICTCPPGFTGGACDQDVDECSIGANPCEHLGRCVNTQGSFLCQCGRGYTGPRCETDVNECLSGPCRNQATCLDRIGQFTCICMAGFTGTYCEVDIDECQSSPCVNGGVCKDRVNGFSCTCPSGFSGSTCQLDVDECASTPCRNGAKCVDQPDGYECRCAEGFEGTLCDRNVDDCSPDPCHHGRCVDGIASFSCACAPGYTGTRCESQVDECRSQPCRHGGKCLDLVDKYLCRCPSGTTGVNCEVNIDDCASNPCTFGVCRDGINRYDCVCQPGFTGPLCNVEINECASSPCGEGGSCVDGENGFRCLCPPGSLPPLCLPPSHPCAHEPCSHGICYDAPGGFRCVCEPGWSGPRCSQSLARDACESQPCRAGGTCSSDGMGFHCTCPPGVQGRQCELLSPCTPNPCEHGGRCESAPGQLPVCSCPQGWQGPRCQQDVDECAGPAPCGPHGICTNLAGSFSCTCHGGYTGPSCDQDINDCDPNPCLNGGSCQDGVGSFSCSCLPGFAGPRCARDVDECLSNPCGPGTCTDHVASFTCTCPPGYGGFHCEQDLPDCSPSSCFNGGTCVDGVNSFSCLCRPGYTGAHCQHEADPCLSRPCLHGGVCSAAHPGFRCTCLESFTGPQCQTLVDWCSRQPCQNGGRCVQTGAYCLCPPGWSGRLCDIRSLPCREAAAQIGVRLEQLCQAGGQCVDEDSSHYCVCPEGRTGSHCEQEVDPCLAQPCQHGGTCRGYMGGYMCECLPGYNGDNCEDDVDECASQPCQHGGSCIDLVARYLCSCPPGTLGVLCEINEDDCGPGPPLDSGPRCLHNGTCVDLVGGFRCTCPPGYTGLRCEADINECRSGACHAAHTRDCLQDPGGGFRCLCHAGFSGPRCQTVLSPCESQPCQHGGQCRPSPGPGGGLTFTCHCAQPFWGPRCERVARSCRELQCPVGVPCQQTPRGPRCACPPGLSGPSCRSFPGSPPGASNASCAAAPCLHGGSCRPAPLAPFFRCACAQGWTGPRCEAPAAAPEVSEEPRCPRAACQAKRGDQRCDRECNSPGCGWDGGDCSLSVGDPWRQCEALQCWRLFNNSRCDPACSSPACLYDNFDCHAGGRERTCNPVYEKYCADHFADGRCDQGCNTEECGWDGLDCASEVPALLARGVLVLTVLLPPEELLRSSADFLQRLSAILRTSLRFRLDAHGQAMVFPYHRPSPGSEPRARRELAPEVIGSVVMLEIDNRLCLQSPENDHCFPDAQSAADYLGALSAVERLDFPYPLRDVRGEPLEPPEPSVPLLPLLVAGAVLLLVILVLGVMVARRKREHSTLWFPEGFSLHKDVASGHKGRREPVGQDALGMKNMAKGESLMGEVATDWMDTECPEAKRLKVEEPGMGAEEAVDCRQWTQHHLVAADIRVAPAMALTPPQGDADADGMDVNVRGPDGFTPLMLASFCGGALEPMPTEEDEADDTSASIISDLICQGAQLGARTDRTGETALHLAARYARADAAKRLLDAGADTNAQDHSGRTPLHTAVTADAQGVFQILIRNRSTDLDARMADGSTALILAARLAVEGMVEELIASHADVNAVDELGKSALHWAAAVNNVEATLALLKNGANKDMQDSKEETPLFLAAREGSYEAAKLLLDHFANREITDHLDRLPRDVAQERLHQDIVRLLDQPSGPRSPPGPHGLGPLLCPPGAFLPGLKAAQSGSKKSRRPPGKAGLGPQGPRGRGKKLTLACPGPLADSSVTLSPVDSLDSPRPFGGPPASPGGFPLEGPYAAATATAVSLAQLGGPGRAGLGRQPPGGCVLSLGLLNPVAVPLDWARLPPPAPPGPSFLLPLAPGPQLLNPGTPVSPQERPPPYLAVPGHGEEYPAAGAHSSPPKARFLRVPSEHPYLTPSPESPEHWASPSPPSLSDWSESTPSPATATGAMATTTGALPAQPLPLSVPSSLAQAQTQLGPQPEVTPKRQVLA
Experiment [10] is described as follows: small-molecule microarray binders of probe aEGFR, primary screen, biochemical, biotinylated probe, 635/667 nm fluorescence (AID 1097).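 Also: probe is a biotinylated anti-EGFR antibody binding compounds printed on slides; score combines fluorescence near 667 nm and signal to noise of each spot.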 As to conditions: higher = more signal.

As to `C=CCOC(=O)[C@@H]1[C@H]2C(=O)O[C@H](c3ccccc3)[C@H](c3ccccc3)N2[C@H](c2ccc(OCCOC(=O)[C@@H]3C[C@@H]4C(=O)N[C@@H](CC(C)C)C(=O)N4[C@@H]3c3ccc(O)cc3)cc2)[C@@]12C(=O)Nc1ccc(I)cc12`, the composite z-score was 1.56 in experiment [1]; 1.82 in [5]; -0.0321 in experiment [7]; 1.69 in [8]; 1.08 in experiment [9]; 0.105 in [10]. For the same molecule, the z-score in experiment [2] is -0.677 (inactive); in experiment [3], 1.63 (inactive); in experiment [4] it was 18.2 (active); in [6], 1.16 (inactive).

Take `COCCCNC(=O)[C@@]1(Cc2ccccc2I)c2ccccc2C(=O)N(Cc2ccccc2C(F)(F)F)[C@H]1c1ccc(CO)cc1`: the composite z-score is 1.4 in experiment [1]; 2.47 in [5]; -0.0654 in [7]; -0.473 in [8]; 0.03 in experiment [9]; -0.291 in [10]. Further, the z-score is -0.784 (inactive) in experiment [2], 0.25 (inactive) in experiment [3], 0.437 (inactive) in experiment [4] and -0.627 (inactive) in [6].

As for `C=CC[C@]1(C(N)=O)N=C(c2ccc(OCCCO)cc2)O[C@H]1c1ccccc1N=[N+]=[N-]`, the composite z-score in [1] amounted to 1.37; in experiment [5], 3.33; in experiment [7] it was 0.239; in [8] it was 0.301; in [9] it was 0.923; in [10], 0.0049. Also, the z-score in experiment [2] is 0.344 (inactive); in experiment [3], -1.3 (inactive); in experiment [4] it was 0.673 (inactive); in [6], 1.94 (inactive).

Take `Cc1ccc(S(=O)(=O)N2[C@@H](c3ccccc3)C(C(=O)O)=C[C@H]2C(C)(C)C)cc1`: the composite z-score in experiment [1] turned out to be 1.55; in experiment [5], 2.88; in experiment [7], 0.152; in [8], 0.126; in experiment [9], 1.08; in experiment [10] it was 0.131. The z-score in experiment [2] was -0.601 (inactive); in experiment [3], -0.273 (inactive); in [4], -0.802 (inactive); in [6] it was -0.231 (inactive).

Consider `CS(=O)(=O)CCOC(=O)C1=CC(CCCO)=CC(C2CC2)N(Cc2sc3ccccc3c2Cl)C=C1C(=O)OCCS(C)(=O)=O` (stereo not given), for which the composite z-score in experiment [1] stood at 1.13; in experiment [5], 3.09; in experiment [7], 0.247; in experiment [8], 0.482; in experiment [9] it was 1.09; in experiment [10], 0.0432. Further, the z-score is -0.853 (inactive) in [2], -5.1 (inactive) in experiment [3], -1.47 (inactive) in experiment [4] and 0.189 (inactive) in [6].

On to `CCc1cccc(NC(=O)O[C@H]2[C@H](OC(=O)Nc3ccccc3-c3ccccc3)[C@H](OC(=O)Nc3ccccc3-c3ccccc3)[C@@H](OC)O[C@@H]2CO)c1`, for which the composite z-score in experiment [1] is 1.55; in [5], 2.91; in experiment [7], 0.229; in experiment [8], 1.48; in experiment [9], 1.05; in experiment [10] it was -0.0232. Moreover, the z-score in experiment [2] was 1.95 (inactive); in experiment [3], 1.31 (inactive); in [4], 0.423 (inactive); in experiment [6], -1.08 (inactive).

`COCCOC(=O)N1C(=O)[C@@]2(c3cc(C#CC4=CCCCC4)ccc31)[C@H](C(=O)N1CCCCCCC1)[C@H]1C(=O)O[C@H](c3ccccc3)[C@H](c3ccccc3)N1[C@@H]2c1ccccc1OCCO`: the composite z-score in experiment [1] was 1.55; in [5] it was 3.02; in experiment [7] it was 1.15; in [8] it was 1.5; in experiment [9], 1.06; in experiment [10] it was 0.417. The z-score was 1.01 (inactive) in experiment [2], -1.22 (inactive) in experiment [3], 1.98 (inactive) in experiment [4] and 0.87 (inactive) in [6].

Consider `CC1C2C(CCCO)=CC(C3C(=O)N(C(N)=O)C(=O)C23)N1Cc1cccc(OC(F)(F)F)c1` (stereo not given), for which the composite z-score in experiment [1] is 1.31; in [5] it was 2.79; in [7] it was -0.139; in experiment [8], 0.487; in experiment [9], 0.628; in [10], -0.0828. The z-score in experiment [2] was -3.02 (inactive); in [3] it was -0.198 (inactive); in experiment [4], 0.58 (inactive); in experiment [6], 0.262 (inactive).

`COC(=O)C(CC#Cc1ccc2c(c1)[C@]1(C(=O)N2)[C@H](C(=O)NC[C@H](O)c2ccccc2)[C@H]2C(=O)O[C@H](c3ccccc3)[C@H](c3ccccc3)N2[C@@H]1c1ccc(O)cc1)C(=O)OC`: the composite z-score is 0.356 in experiment [1]; 0.719 in experiment [5]; -0.055 in experiment [7]; 0.264 in experiment [8]; 0.401 in experiment [9]; -0.0509 in experiment [10]. The z-score was 0.542 (inactive) in [2], 0.793 (inactive) in experiment [3], 0.162 (inactive) in [4] and -1.02 (inactive) in experiment [6].

With `COc1ccc([Si](C)(C)[C@H]2[C@H](CCO)O[C@@]3(C(=O)N(Cc4ccccc4)c4ccc(NC(=O)[C@H](C)O)cc43)[C@@H]2C)cc1`, the composite z-score in experiment [1] is 1.44; in experiment [5], 2.24; in experiment [7] it was 0.0092; in [8], -0.227; in experiment [9], 0.149; in experiment [10], 0.148. Also, the z-score is 2.75 (inactive) in [2], 0.215 (inactive) in [3], 5.82 (inactive) in experiment [4] and 0.25 (inactive) in experiment [6].

As for `C=CCNC(=O)[C@@H]1[C@H]2C(=O)O[C@H](c3ccccc3)[C@H](c3ccccc3)N2[C@H](c2ccc(OCCO)cc2)[C@@]12C(=O)N(C(=O)OCCOC)c1ccccc12`, the composite z-score in experiment [1] was 1.53; in [5] it was 2.92; in experiment [7], -0.0267; in [8], 1.04; in experiment [9], 1.06; in experiment [10], 0.0413. For the same molecule, the z-score in experiment [2] is 2.46 (inactive); in experiment [3], 1.67 (inactive); in experiment [4] it was 5.18 (inactive); in [6], 0.246 (inactive).

As to `COc1ccc(CCNC(=O)[C@@]2(C)c3ccccc3C(=O)N(Cc3ccc(OC(F)(F)F)cc3)[C@H]2c2ccc(CO)cc2)cc1`, the composite z-score in experiment [1] is 1.55; in [5], 2.25; in [7], -0.403; in experiment [8] it was 1.11; in [9], 0.743; in experiment [10], 0.686. Besides, the z-score was -0.219 (inactive) in experiment [2], -0.553 (inactive) in experiment [3], 0.997 (inactive) in [4] and -0.663 (inactive) in experiment [6].

With `COc1ccc(C(O)C2C=CC3C(=O)N(c4ccccc4)C(=O)C3N2Nc2ccccc2F)c2ccccc12` (stereo not given), the composite z-score in [1] was determined as 1.55; in experiment [5], 3.33; in [7], 0.582; in experiment [8], 0.117; in experiment [9] it was 1.05; in experiment [10] it was 0.697. Besides, the z-score in experiment [2] is -0.466 (inactive); in experiment [3], -0.0101 (inactive); in experiment [4], 0.257 (inactive); in [6] it was -0.0841 (inactive).

`CC(C)C(=C=CC[C@H](O)c1cccc(OCCO)c1)C[C@H](O)c1ccccn1`: the composite z-score in experiment [1] was 1.21; in [5] it was 1.55; in experiment [7] it was -0.143; in [8], 0.731; in experiment [9], 0.403; in [10], -0.157. For the same molecule, the z-score was 0.262 (inactive) in experiment [2], 0.317 (inactive) in experiment [3], -0.647 (inactive) in experiment [4] and 0.879 (inactive) in experiment [6].
